For 3 compounds, fish with circulating GFP thrombocytes results are on record in PubChem BioAssay AID504373 (National Center for Advancing Translational Sciences (NCATS), 2011).

Results filed as inconclusive are left out. The source made the active and inactive calls.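 The calls were made as follows: active = fewer circulating green fluorescent tagged thrombocytes in treated fish, with no visible harm to the embryos; inconclusive = compound visibly harmful to the embryos; inactive = no drop in circulating tagged thrombocytes.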

The first test in a line: qHTS Assay for Compounds Blocking the Interaction Between CBF-beta and RUNX1 for the Treatment of Acute Myeloid Leukemia: Zebrafish assay for Hematopoiesis, SAR for Probe. The note with it: GFP-cd41 zebrafish embryos, microscopy, 5 days, at 25 µM, stronger effect = lower value. The source says:
NIH Chemical Genomics Center [NCGC] NIH Molecular Libraries Probe Production centers Network [MLPCN] MLPCN Grant: X01MH083259-01 Assay Submitter (PI): Paul Liu NCGC Assay Overview: Core Binding Factor (CBF) abnormalities are associated with 20-25% of all acute myeloid leukemias (AML), of which 5-10% are further sub classified as acute myelomonocytic leukemia with eosinophilia, also known as M4Eo in the FAB classification scheme. This subtype of leukemia is usually associated with chromosome 16 inversion (p13:q22). Chromosome 16 inversion results in formation of the fusion oncogene CBFB-MYH11, which encodes the fusion protein CBF-beta-SMMHC. […] It has been hypothesized that the interference of CBF-beta and RUNX1 binding could have therapeutic implications for patients with CBF mediated leukemias. We developed a CBF-beta and RUNX1 binding assay in AlphaScreenTM format and optimized it for high throughput screening to search for inhibitors. The goal of this project is to screen MLPCN's compound collection (MLSMR) for identifying the inhibitors of the interaction between CBF-beta and RUNX1 proteins as research probes. If these probes work well in the animal models, the ultimate goal of this project is to development a new drug treatment for this disease. […] These fish contain a genomic modulation where GFP has been fused to cd41, a marker for thrombocytes, and thus circulating thrombocytes can be easily imaged in anesthetized fish.
Assay protocol: GFP-cd41 zebrafish were kindly provided by the Liu lab. Zebrafish embryos were incubated with compound (<0.1% DMSO final) at 48 hours post fertilization, for 5 days. Embryos were manually scored under a microscope with GFP illumination for circulating GFP-tagged thrombocytes. Keywords: MLSMR, MLPCN, NIH Roadmap, qHTS, NCGC, Core binding factor, CBF, CBF-beta, Acute myeloid leukemia
On the technique in general: qHTS replaces the single test concentration by a dilution series.
As for `CCN(CC)CCN1C(=O)CN=C(c2ccccn2)c2cc(Cl)ccc21`, the fish with circulating GFP thrombocytes is 66.7% (active).
Same read-out and setting: the value for `CCN(CC)CCN1C(=O)CN=C(c2ccc[nH]2)c2cc(Cl)ccc21` was 45.8% (active).
Same read-out and setting: the value for `CN1C(=O)CN=C(c2ccc[nH]2)c2cc(Cl)ccc21` (tested in a mixture with another compound) was 29.2% (active).

Staying with this test, now noted: GFP-cd41 zebrafish embryos, microscopy, 5 days, at 50 uM, stronger effect = lower value.
On to `CCN(CC)CCN1C(=O)CN=C(c2ccccn2)c2cc(Cl)ccc21`, for which the fish with circulating GFP thrombocytes came to 66.7%.
The same measure, in the same setting: to `CCN(CC)CCN1C(=O)CN=C(c2ccc[nH]2)c2cc(Cl)ccc21` belongs 70.8%.
On the same count and under the same terms, to `CN1C(=O)CN=C(c2ccc[nH]2)c2cc(Cl)ccc21` (tested in a mixture with another compound) belongs 0%.
